Here are results for eight compounds from PubChem BioAssay.

Activity calls are given as the source filed them.

Test [1] can be described thus: optical density shifts of acrAB sulA E. coli – strain DRC41, OD650, 48 h, E. coli filamentation inducer project, primary screen (AID 1152).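 Note: E. coli MC1000 strain DRC41 lacking acrAB efflux pump and sulA.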 To be noted: higher = more signal, called active from +8 up or from −8 down.
Test [2] in a line: probe aLefty1 binding on compound microarray – biochemical, small-molecule microarray, 635/667 nm fluorescence, primary screen (AID 1153).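 Note: score merges spot fluorescence with signal-to-noise ratio from the scanned slide images.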 The settings on record: higher = more signal.
Test [3] can be described thus: plasmodial surface anion channel blockers, osmotic lysis – cell-based, P. falciparum Indochina, OD700, 1 h, primary screen (AID 1154). To be noted: P. falciparum Indochina infected RBC osmotic lysis, higher = more signal, called active from +8 up or from −8 down.
Test [4] can be described thus: plasmodial surface anion channel blockers, osmotic lysis – cell-based, P. falciparum Indochina, OD700, 2 h, primary screen (AID 1155).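 Note: lysis reports solute entry through the parasite surface anion channel PSAC.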 The settings on record: P. falciparum Indochina infected erythrocytes, higher = more signal, called active from +8 up or from −8 down.
A short description of test [5]: changes in parasitized red cell lysis, either direction – P. falciparum Indochina, OD700, 3 h, PSAC antagonist project, primary screen (AID 1156). To be noted: P. falciparum-infected erythrocytes, osmotic lysis, higher = more signal, called active from +8 up or from −8 down.
The nature of test [6]: plasmodial surface anion channel blockers, osmotic lysis – cell-based, P. falciparum Indochina, OD700, 18 h, primary screen (AID 1157). The settings on record: P. falciparum Indochina infected erythrocytes, osmotic lysis OD700, 18 h; higher = more signal, called active from +8 up or from −8 down.
Test [7] can be described thus: S6 kinase pathway phospho-S6 level changes – cell-based, A549, cytoblot, luminescence, serum-stimulated, primary screen (AID 1158).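 Note: serum-stimulated A549 lung adenocarcinoma cells; signal is phosphorylated S6 detected by cytoblot immunostaining with HRP secondary.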 To be noted: 5 h, higher = more signal.
The target of test [8] is NADPH oxidase 2 (Homo sapiens) (UniProt P04839). Briefly: compounds shifting NOX2 Amplex Red fluorescence – cell-based, HEK293-NOX2, PMA-stimulated, NOX inhibitor project, primary screen (AID 1159). Note: test concentration not given here. The settings on record: 45 min, higher = more signal, called active from +8 up or from −8 down.
NADPH oxidase 2 (Homo sapiens), sequence (P04839 whole entry, looked up): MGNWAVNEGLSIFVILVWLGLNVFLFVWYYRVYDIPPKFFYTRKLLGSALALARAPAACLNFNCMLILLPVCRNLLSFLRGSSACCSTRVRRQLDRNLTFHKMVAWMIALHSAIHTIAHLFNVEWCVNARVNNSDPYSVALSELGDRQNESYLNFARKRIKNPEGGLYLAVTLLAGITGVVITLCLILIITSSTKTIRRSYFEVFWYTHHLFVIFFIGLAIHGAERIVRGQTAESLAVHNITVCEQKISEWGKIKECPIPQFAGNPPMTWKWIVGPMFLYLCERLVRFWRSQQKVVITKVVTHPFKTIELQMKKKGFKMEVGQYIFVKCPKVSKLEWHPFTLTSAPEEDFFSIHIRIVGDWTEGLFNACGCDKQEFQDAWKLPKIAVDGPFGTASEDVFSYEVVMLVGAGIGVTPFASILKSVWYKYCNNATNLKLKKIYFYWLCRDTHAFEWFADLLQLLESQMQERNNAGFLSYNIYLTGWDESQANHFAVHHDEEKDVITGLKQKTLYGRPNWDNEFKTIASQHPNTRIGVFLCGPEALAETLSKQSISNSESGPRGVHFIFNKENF
In test [9] the target is NADPH oxidase 4 (Homo sapiens) (UniProt Q9NPH5). The experiment in a line: compounds shifting NOX4 Amplex Red fluorescence – cell-based, HEK293-NOX4, tetracycline-induced, NOX inhibitor project, primary screen (AID 1160). To be noted: HEK293-NOX4, Amplex Red H2O2 fluorescence, 45 min; higher = more signal, called active from +8 up or from −8 down.
NADPH oxidase 4 (Homo sapiens), sequence (Q9NPH5 whole entry, looked up): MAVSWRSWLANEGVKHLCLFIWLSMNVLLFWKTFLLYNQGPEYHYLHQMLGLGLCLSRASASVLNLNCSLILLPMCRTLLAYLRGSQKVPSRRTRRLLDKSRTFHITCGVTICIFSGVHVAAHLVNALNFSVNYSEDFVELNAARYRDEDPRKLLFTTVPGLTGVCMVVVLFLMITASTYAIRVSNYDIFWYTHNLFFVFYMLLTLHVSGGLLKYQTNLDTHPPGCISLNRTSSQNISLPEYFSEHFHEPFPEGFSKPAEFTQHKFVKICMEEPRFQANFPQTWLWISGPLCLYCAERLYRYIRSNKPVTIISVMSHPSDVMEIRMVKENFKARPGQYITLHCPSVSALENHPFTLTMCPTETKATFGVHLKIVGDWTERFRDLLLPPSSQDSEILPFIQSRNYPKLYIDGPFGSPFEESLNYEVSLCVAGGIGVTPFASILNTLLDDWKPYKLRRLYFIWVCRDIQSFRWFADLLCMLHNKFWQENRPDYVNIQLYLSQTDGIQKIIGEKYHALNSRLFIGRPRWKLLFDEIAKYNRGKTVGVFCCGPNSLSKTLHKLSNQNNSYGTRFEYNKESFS
Test [10] deals with NADPH oxidase 5 (Homo sapiens) (UniProt Q96PH1). Briefly: compounds shifting NOX5 Amplex Red fluorescence – cell-based, HEK293-NOX5, NOX inhibitor project, primary screen (AID 1161). The settings on record: HEK293-NOX5, ionomycin, 45 min, higher = more signal.
NADPH oxidase 5 (Homo sapiens), sequence (Q96PH1 whole entry, looked up): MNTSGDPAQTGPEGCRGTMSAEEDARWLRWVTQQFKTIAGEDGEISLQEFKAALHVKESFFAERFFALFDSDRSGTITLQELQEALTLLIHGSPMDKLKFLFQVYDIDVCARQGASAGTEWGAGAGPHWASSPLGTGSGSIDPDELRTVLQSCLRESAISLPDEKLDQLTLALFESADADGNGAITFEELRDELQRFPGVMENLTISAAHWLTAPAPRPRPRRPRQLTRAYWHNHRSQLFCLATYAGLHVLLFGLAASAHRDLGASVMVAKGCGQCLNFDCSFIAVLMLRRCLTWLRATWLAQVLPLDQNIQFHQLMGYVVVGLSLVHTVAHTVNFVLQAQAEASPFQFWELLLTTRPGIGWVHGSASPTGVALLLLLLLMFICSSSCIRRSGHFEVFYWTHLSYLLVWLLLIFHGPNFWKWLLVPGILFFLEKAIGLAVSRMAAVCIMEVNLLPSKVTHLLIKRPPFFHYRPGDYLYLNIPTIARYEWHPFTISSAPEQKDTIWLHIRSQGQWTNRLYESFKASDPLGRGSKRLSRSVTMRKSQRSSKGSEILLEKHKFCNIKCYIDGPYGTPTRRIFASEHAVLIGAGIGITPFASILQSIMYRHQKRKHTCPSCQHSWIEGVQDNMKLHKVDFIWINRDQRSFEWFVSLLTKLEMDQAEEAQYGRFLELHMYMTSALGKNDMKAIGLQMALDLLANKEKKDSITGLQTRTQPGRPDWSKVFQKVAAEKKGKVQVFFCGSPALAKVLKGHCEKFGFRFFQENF
Test [11] in a line: compound effects on lung adenocarcinoma cell viability – A549, calcein-AM fluorescence, 48 h, basal, profiling panel (AID 1162). Note: test concentration not given here. To be noted: higher = more signal.
The nature of test [12]: compound effects on differentiated 3T3-L1 adipocyte viability – cell-based, 3T3-L1 adipocytes, calcein-AM fluorescence, 48 h, basal, profiling panel (AID 1163). Note: test concentration not given here. The settings on record: 3T3-L1 adipocytes viability, higher = more signal.
Test [13] can be described thus: compound effects on hepatocellular carcinoma cell viability – HepG2, calcein-AM fluorescence, 48 h, basal, profiling panel (AID 1164). Note: test concentration not given here. The settings on record: higher = more signal.
A short description of test [14]: compound effects on multiple myeloma cell viability – MM1S, calcein-AM fluorescence, 48 h, basal, profiling panel (AID 1165).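 Note: viability of MM1S multiple myeloma cells under basal unstimulated conditions; test concentration not given here.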 The settings on record: higher = more signal.
Test [15] is described as follows: calcein-AM signal in unstimulated myeloma cells – cell-based, calcein-AM fluorescence, 48 h, PK04 Diversity Set, profiling panel (AID 1166).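 Note: cells grown under basal conditions without added stimulus; test concentration not given here.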 The settings on record: RPMI8226 myeloma viability, higher = more signal.
Test [16] can be described thus: JC-1 mitochondrial signal, unstimulated HepG2 cells – cell-based, JC-1 fluorescence, 24 h, 100 nL compound, profiling panel (AID 1167). Note: test concentration not given here. To be noted: HepG2 mitochondrial potential, higher = more signal.
Test [17] can be described thus: JC-1 mitochondrial signal, unstimulated adipocytes – cell-based, JC-1 fluorescence, 3T3-L1 adipocytes, 24 h, 100 nL compound, profiling panel (AID 1168). Note: test concentration not given here. The settings on record: JC-1 mitochondrial fluorescence, higher = more signal, called active from +8 up or from −8 down.
A short description of test [18]: JC-1 mitochondrial signal, unstimulated myeloma cells – cell-based, JC-1 fluorescence, RPMI8226, 24 h, 100 nL compound, profiling panel (AID 1169). Note: test concentration not given here. To be noted: JC-1 mitochondrial potential fluorescence, higher = more signal.
A short description of test [19]: JC-1 mitochondrial signal, unstimulated MM1S myeloma – cell-based, JC-1 fluorescence, 24 h, 100 nL compound, profiling panel (AID 1170). Note: test concentration not given here. To be noted: MM1S mitochondrial potential, higher = more signal.
Test [20] in a line: resazurin metabolic signal in A549 cells – cell-based, resazurin fluorescence, 24 h, PK04 Diversity Set, profiling panel (AID 1171). Note: test concentration not given here. The settings on record: A549 viability, higher = more signal, called active from +8 up or from −8 down. For orientation: Alamar Blue is a resazurin reagent that responds to reducing activity.

As to `O=C1O[C@H](Cc2ccccc2)[C@@H]2[C@H]3C=CCCC=C3CN2[C@H]1Cc1ccc(O)cc1`, the z-score in test [1] was 0.676 (inactive); in test [3], 3.72 (inactive); in [4], 0.0962 (inactive); in test [5], 0.0059 (inactive); in test [6], 0.157 (inactive); in test [7], -0.253. The z-score in [8] is -2.69 (inactive); in test [9] it was -1.58 (inactive); in test [10] it was -1.3; in [11], 0.405; in test [12], -0.276; in test [13], 0.146. Besides, the z-score in test [14] is -3.14; in test [15] it was -0.148; in test [16] it was -2.65; in [17] it was -0.639 (inactive); in [18], -1.05; in [19], -1.69. For the same compound, in test [20], the z-score was 0.745 (inactive). The compound further displayed a composite z-score in test [2] of 0.0811.
`Cc1ccc(S[C@]2(C(=O)NCC(F)(F)F)CC(=O)N(Cc3ccccc3C(F)(F)F)[C@@H]2c2ccc(CO)cc2)cc1`: the z-score in [1] was -0.262 (inactive); in test [3], 1.4 (inactive); in test [4], -0.107 (inactive); in test [5], -0.142 (inactive); in [6], 0.135 (inactive); in test [7] it was -0.0621. The z-score was -2.02 (inactive) in test [8]; 0.426 (inactive) in test [9]; -0.0735 in [10]; -0.859 in test [11]; 0.0909 in [12]; -0.768 in [13]. Moreover, the z-score in test [14] was -1.04; in test [15], 0.0646; in [16], -0.523; in [17], 0.0107 (inactive); in test [18], 0.0145; in test [19], -0.594. Moreover, the z-score in test [20] is 0.413 (inactive). This compound had a composite z-score in test [2] of 0.007.
Regarding `COCCOC(=O)N1C(=O)[C@@]2(c3cc(C#CCCO)ccc31)[C@H](c1ccccc1OCCO)N1[C@H](c3ccccc3)[C@H](c3ccccc3)OC(=O)[C@H]1[C@@H]2C(N)=O`, the z-score was 1.46 (inactive) in test [1]; 20.3 (active) in test [3]; 4.04 (inactive) in test [4]; 0.633 (inactive) in test [5]; 0.934 (inactive) in test [6]; 0.868 in test [7]. Besides, the z-score in test [8] was 1.81 (inactive); in test [9], 0.552 (inactive); in test [10], -0.302; in [11], 0.49; in test [12], 1.8; in [13] it was -0.112. Also, the z-score in test [14] is -1.49; in [15] it was -4.2; in test [16] it was 0.446; in test [17] it was 1 (inactive); in test [18] it was -1.22; in test [19], -1.12. For the same compound, the z-score in test [20] is -0.0131 (inactive). For the same compound, the composite z-score in test [2] is -0.278.
On to `CO[C@H]1O[C@H](CO)[C@@H](OC(=O)Nc2ccc3c(c2)OCO3)[C@H](OC(=O)Nc2ccccc2-c2ccccc2)[C@H]1OC(=O)Nc1ccccc1-c1ccccc1`, for which the z-score in test [1] was -0.133 (inactive); in test [3], 2.14 (inactive); in test [4], 0.825 (inactive); in [5], -0.124 (inactive); in test [6], 1.21 (inactive); in test [7], -0.311. The z-score in test [8] is -4.55 (inactive); in test [9], -0.707 (inactive); in [10], -0.848; in test [11], -3.97; in [12], 0.548; in test [13], -3.71. In addition, the z-score in test [14] is -3.34; in [15], -2.72; in [16], 0.0319; in test [17], 2.04 (inactive); in test [18], -0.819; in [19], -1.76. In addition, in test [20], the z-score was -3.84 (inactive). The same compound came in with a composite z-score in test [2] of -0.0536.
As to `[N-]=[N+]=Nc1ccccc1C[C@@]1(C(=O)NCc2ccccc2)N=C(c2ccc(OCCCO)cc2)O[C@@H]1c1ccccc1N=[N+]=[N-]`, the z-score in [1] was 0.0484 (inactive); in test [3], 31.4 (active); in test [4], 24.3 (active); in test [5], 2.08 (inactive); in [6] it was 0.984 (inactive); in test [7], 1.38. The z-score in [8] is -4.79 (inactive); in test [9], -2.16 (inactive); in test [10], -1.67; in test [11], -1.58; in test [12], 1.31; in test [13] it was -0.83. The z-score in [14] is -3; in [15], -4.36; in test [16] it was 0.728; in test [17], -0.182 (inactive); in [18], -1.23; in test [19], -0.936. The z-score in test [20] is -0.996 (inactive). This compound returned a composite z-score in test [2] of 0.399.
For the compound `COc1cc(CO)cc(I)c1O[C@H]1C=C(C(=O)NCCO)C[C@@H]2O[C@H]12`, the z-score is -0.211 (inactive) in test [1]; 11.1 (active) in test [3]; 3.45 (inactive) in [4]; 2.06 (inactive) in test [5]; 2 (inactive) in [6]; 0.179 in test [7]. Besides, the z-score was 1.46 (inactive) in [8]; -0.691 (inactive) in [9]; -6.01 in test [10]; -0.42 in test [11]; 0.254 in test [12]; -0.697 in test [13]. Moreover, the z-score was 0.264 in test [14]; -3.2 in [15]; -0.873 in [16]; -0.389 (inactive) in test [17]; -0.443 in test [18]; -0.52 in test [19]. Moreover, in test [20], the z-score was -1.41 (inactive). The same compound gave a composite z-score in [2] of 0.369.
Regarding `CC(C)C[C@@H]1NC(=O)[C@@]23C(=O)N[C@@H](Cc4ccccc4)C2[C@H](C)[C@@]2(C)O[C@H]2C3/C=C/C/C=C\CNC(=O)CNC1=O` (stereo not given in full), the z-score in test [1] was -0.815 (inactive); in test [3], 0.917 (inactive); in test [4], 0.0107 (inactive); in test [5], -0.023 (inactive); in [6], 0.329 (inactive); in test [7] it was 0.208. Moreover, the z-score in [8] was 1.82 (inactive); in [9] it was 1.2 (inactive); in [10] it was -0.441; in test [11], 0.201; in test [12], 0.97; in test [13] it was -0.47. Moreover, the z-score is -0.288 in test [14]; -0.174 in test [15]; -0.572 in test [16]; -0.159 (inactive) in test [17]; 0.149 in test [18]; 0.694 in test [19]. Also, in [20], the z-score was -0.624 (inactive). Also, the composite z-score in [2] is -0.0832.
As to `COc1ccc([Si](C)(C)[C@H]2[C@H](CCO)O[C@@]3(C(=O)N(Cc4cccc(N(C=O)c5ccccc5)c4)c4ccccc43)[C@@H]2C)cc1`, the z-score was 2.15 (inactive) in [1]; 2.24 (inactive) in test [3]; 2.47 (inactive) in test [4]; 1.1 (inactive) in test [5]; 1.82 (inactive) in test [6]; 1.91 in [7]. Further, the z-score in test [8] is -1.31 (inactive); in test [9] it was 0.451 (inactive); in test [10], 0.00518; in test [11] it was -0.533; in test [12], 0.441; in [13], -3.83. In addition, the z-score was -1.18 in test [14]; -4.23 in test [15]; 1.01 in test [16]; 0.549 (inactive) in test [17]; -1.03 in test [18]; -1.85 in [19]. Moreover, in test [20], the z-score was -2.2 (inactive). Further, the composite z-score in [2] is -0.339.
